Test results: PubChem BioAssay AID916 (National Center for Advancing Translational Sciences (NCATS), 2007)
Records with an inconclusive call do not appear. The source made the active and inactive calls. Calls come from the whole dose curve; as a rule, active = well fitted activation curve with a large enough effect in the signal ratio, with a control signal flat (not every such curve was filed as active); inconclusive = small, poorly fitted or top-dose-only effect, or a change in a side signal; inactive = flat fitted curve, though single readings scatter; the % refers to the signal ratio.

Assay: Confirmation Concentration-Response Assay for Cell signaling CRE-BLA (Fsk stim)
Conditions: CHO CRE-bla reporter (cAMP response element driving beta-lactamase), NKH477 EC10 stim, FRET ratio; series mostly up to 38.3 µM
From the text: NIH Molecular Libraries Screening Centers Network [MLSCN] NIH Chemical Genomics Center [NCGC] MLSCN Grant: 1X01MH079867-01 Assay Provider: Marshall W. Nirenberg, U.S. National Heart, Lung and Blood Institute CRE beta-lactamase Assay Overview Memories persist for different lengths of time, from seconds or minutes to a lifetime. There are two kinds of memory: short-term memory (STM) and long-term memory (LTM). STM lasts for minutes to hours, which maybe mediated by modifications of molecules involved in synaptic functions. LTM lasts for days or longer, and may be due to the formation of new synapses or restructuring of existing synapses. LTM, but not STM, requires gene transcription and synthesis of proteins. CREB (cyclic-AMP Responsive Element Binding Protein) is one of the candidates plays an important role for enhancement of some types of LTM. CREB, a family of transcription factors, regulates the transcription of genes containing cAMP Responsive Elements (CRE). CRE is a nucleotide sequence often found in the promoter regions of genes that are binding sites for CREB. Using a beta-lactamase reporter-gene under control of cAMP responsive element, a cell-based assay [CellSensor(TM) CRE-bla CHO developed by Invitrogen Corp.] was used to measure forskolin-induced signaling. The selected compounds were measured for their ability to modulate positively the action of EC10 NKH 477, a water soluble forskolin, on reporter gene activity. Compounds were screened in a titration series in 1536-well format. Positive modulators were identified based on the AC50 values derived from the screening data.
NCGC Assay Protocol Summary 2000 cells/5uL in Opti-MEM medium containing 0.5% dialyzed FBS, 0.1 mM NEAA, 1 mM sodium pyruvate and 10 mM HEPES was dispensed into 1536-well plates and cells were cultured at 37 degrees Celsius overnight. Next day 23 nL of compounds or DMSO were delivered to each well using a pin tool, and 1uL of EC10 level of NKH 477, or EC100 level of IBMX, a PDE inhibitor, in the present of NKH 477, or assay medium was added. And then the plates were incubated at 37 degrees Celsius for 3 hours. 1 uL of CCF4-dye mixture was added to each well. After incubated at room temperature for 2 hours the plates were measured on an EnVision plate reader at Excitation 405nm, Emission1=460nm and Emission 2=530nm. The %Activity was determined from the ratio of 460nm/530nm. Keywords: NIH Roadmap, MLSCN, MLSMR, qHTS, NCGC, CRE, beta-lactamase reporter-gene assay.

Potency, inactive:
O=C(c1cc(S(=O)(=O)N2CCOCC2)ccc1F)N1CCCc2ccccc21
Fc1ccc(C2=Nn3c(Cc4ccccc4)nnc3SC2)cc1
Cc1ccc(-n2ncc3c(=O)[nH]c(SCC(=O)N4CCOCC4)nc32)cc1
CC1CCc2c(sc3nc(C4CC4)nc(SCC(=O)NCc4ccco4)c23)C1 (stereo not given)
Cc1cc(C)nc(N2CCN(c3nc(C)nc4c3oc3ccccc34)CC2)n1
Cc1cc(C)n(-c2nc(Nc3ccccc3)nc(-n3nc(C)cc3C)n2)n1
Cn1c(/C(C#N)=C/Nc2ccccn2)nc2ccccc21
CN(C)c1nc(N(C)C)nc(N(C)C)n1
Cn1c(/C(C#N)=C/C2CC=CCC2)nc2ccccc21 (stereo not given)
CN1C(=O)NC(c2ccccc2)C2=C1CN(Cc1ccccc1)C2=O (stereo not given)
CCN(C(=O)c1cn(C)c(=O)c2cc(OC)c(OC)cc12)c1cc(OC)ccc1OC
Nc1nc(CSCc2ccccc2)nc(N2CCOCC2)n1
COc1cc(C2NC(=O)NC(C)=C2C(=O)OC(C)(C)C)ccc1OCC(N)=O (stereo not given)
Cc1ccc(Nc2c3c(nc4ncnn24)CCC3)cc1
O=C(Nc1ccccc1O)c1cc(S(=O)(=O)N2CCOCC2)ccc1Cl

Potency, active:
CC[C@]1(O)C[C@@H]2CN(CCc3c([nH]c4ccccc34)[C@](C(=O)OC)(c3cc4c(cc3OC)N(C=O)[C@H]3[C@@](O)(C(=O)OC)[C@H](C(=O)OC)[C@@]5(CC)C=CCN6CC[C@]43[C@H]65)C2)C1 0.501 µM
CCc1nc(Nc2ccc3nccnc3c2)c2oc3ccccc3c2n1 1.58 µM
Cc1sc2nc(SCc3nc4ccccc4[nH]3)n(Cc3ccco3)c(=O)c2c1C 1.26 µM
CC[C@]1(O)C[C@@H]2CN(CCc3c([nH]c4ccccc34)[C@](C(=O)OC)(c3cc4c(cc3OC)N(C)[C@H]3[C@](O)(C(=O)OC)[C@@H](C(=O)OC)[C@@]5(CC)C=CCN6CC[C@@]43[C@@H]65)C2)C1 0.0631 µM
COC(=O)c1ccc(CSc2ccc3nnc(-c4cccc(F)c4)n3n2)o1 15.8 µM
Cc1cc(N2CCN(S(=O)(=O)c3ccc4c(c3)OCCO4)CC2)n2ncnc2n1 3.16 µM
CCOC(=O)c1ccccc1NC(=O)c1cc(S(=O)(=O)N2CCOCC2)ccc1F 12.6 µM
CCc1nc2nc(C)cc(Nc3cccc(C(F)(F)F)c3)n2n1 7.94 µM
COC(=O)c1ccc(CSc2nc3c(cnn3-c3ccc(F)cc3)c(=O)[nH]2)o1 15.8 µM
CCc1nc(SCC(=O)N2CCc3ccccc32)c2oc3ccccc3c2n1 10 µM
COc1cc(-c2cc(=O)c3ccccc3o2)ccc1O 15.8 µM
COC(=O)Nc1nc2ccc(C(=O)c3cccs3)cc2[nH]1 0.794 µM
CCOC(=O)C1=C(CN2CCC(C)CC2)NC(=O)NC1c1ccc(Cl)cc1 (stereo not given) 12.6 µM
Cc1nn(-c2ccccc2)c2sc(C(=O)N(CC(=O)NC(C)(C)C)Cc3ccco3)cc12 7.94 µM
CCCN(C#N)c1nc(NCC)nc(NC(C)C)n1 12.6 µM
O=S(=O)(Nc1cccc(-c2nc3cccnc3s2)c1)c1ccc2c(c1)OCCO2 10 µM
CSc1nc2ccc(Nc3nc(N4CCOCC4)nc(N4CCOCC4)n3)cc2s1 12.6 µM
Cc1cc(-c2nnc3n2N=C(c2ccc(-c4ccccc4)cc2)CS3)n[nH]1 12.6 µM
Cn1c(C(=O)NCCCN2CCCC2=O)cc2c(=O)n(C)c3ccccc3c21 25.1 µM
CCCCCOC(=O)c1[nH]c2c(c1C)C(=O)CC(c1ccco1)C2 (stereo not given) 0.251 µM
Fc1ccc(CSc2ncnc3c2oc2ccccc23)cc1 10 µM
CCCN(CCC)c1nc2ccccc2n2c(C)nnc12 12.6 µM
COc1ccc(CCNC(=O)CSc2nc(C)nc3c2oc2ccccc23)cc1OC 12.6 µM
CCOc1ccc(C2c3c(oc4ccccc4c3=O)C(=O)N2c2ccc(C)cn2)cc1OC (stereo not given) 15.8 µM
CCN(CC)c1nc2ccccc2n2cnnc12 15.8 µM
